# Screens: PubChem, Broad Institute
# Shown is part of a subset that was picked to be rich in hits.
# Tgondii IFNg = T. gondii growth inhibition with IFN-gamma, primary screen, cell-based; activity change, negative = inhibition, % (no concentration beside the values); Toxoplasma gondii growth in IFN-gamma-treated host cells; stronger effect = lower value; AID 1259416, 2018; actives 3.8% (n = 69,000); in the data active means activity change below about -70%, passing the limit was not always enough;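 further: host cells are HeLa cells infected with Toxoplasma gondii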
# * = called active by the depositor; i = inactive; ! = a repeat was not active.
SMILES,Tgondii IFNg
COc1ccc(OC)c(NC(=O)Cn2c(=O)cc(C(=O)N3CCc4ccccc4C3)c3ccccc32)c1,-14.7
Cc1nc2ccc(C(=O)N3CCC(c4cc(C(C)C)n[nH]4)CC3)cc2[nH]1,-5.3
N#Cc1c(SCC(=O)NCc2cccc(Cl)c2)sc2c(=O)[nH]c(=O)[nH]c12,85.5
Cc1cccc(-c2[nH]c(C(C)(C)C)nc2-c2ccc3c(c2)OCO3)n1,-83.0*
COc1cccc(C(=O)N2CCc3nc(N4CCCC4)nc(NC(C)C)c3C2)c1,-109.9*
Cc1ccc(S(=O)(=O)Nc2ccc3c(c2)C(=O)N([C@H](C)CO)C[C@H](C)[C@H](CN(C)S(=O)(=O)c2cccs2)OCCCC[C@H](C)O3)cc1,-121.0*
CC(=O)N1[C@H](CN2CCCC2)C[C@H]2CN(C(=O)c3ccco3)CC[C@H]21,-4.1
COc1ncccc1NC(=O)c1cc(-c2cnc(N3CCCC3)nc2)cn1CC1CC1,-45.1
Cc1ccc(C)c(-c2coc(-c3ccc(NC(=O)COc4ccccc4C)cc3)n2)c1,-39.9
CCn1cc2c(n1)CN(C(=O)c1ccco1)CC2COCC1CC1 (stereo not drawn),124.4
CCC(C(=O)NCCCN1CCCC1=O)n1c2ccccc2c2cnn(C)c(=O)c21 (stereo not drawn),113.4
COc1cc(C(=O)NCc2ccc(-c3nn(C)cc3-c3ccncc3)cc2)nc(OC)n1,-101.6*
CCOc1cccc(C2c3[nH]c4ccccc4c3CCN2C(=O)c2ccc(F)cc2)c1 (stereo not drawn),-98.2*
COCCN1CCO[C@H]2CCN(C(=O)c3snnc3C)C[C@H]21,166.7
CCCCCCCCCCOC1CCS(=O)(=O)C1 (stereo not drawn),-84.3*
CSc1ccc2c(c1)N(CCC1CCCCN1C)c1ccccc1S2 (stereo not drawn),-95.3*!
Cc1ccsc1-c1ccc(C(C)N2CCOCC2)cc1 (stereo not drawn),3.3
CCOC(=O)c1nc(N2CCN(c3ccccc3OC)CC2)c2ccccc2n1,38.7
O=S(=O)(c1ccc(F)cc1)N1CCc2nc(-c3ccccc3)sc2C1,45.4
CCOC(=O)c1[nH]ncc1-c1ccc(Cl)cc1Cl,-94.5*
CO[C@@H]1CN(C)C(=O)c2ccc(NC(=O)c3nc4ccccc4s3)cc2OC[C@@H](C)N(Cc2cccnc2)C[C@H]1C,-84.8*
c1ccc2c(N3CCN(Cc4cccc5nccnc45)CC3)ncnc2c1,-17.4
CC(C)[C@H](NS(=O)(=O)c1ccc(-c2ccc(Br)cc2)cc1)C(=O)O,36.9
CC1=C(C)CC2C(=O)N(c3ccc4c(c3)OCO4)C(=O)C2C1 (stereo not drawn),31.4
O=C(Nc1ccc(N2CCOCC2)c(F)c1)c1ccnc(N2CCOCC2)c1,12.2
SMILES,Tgondii IFNg
CSc1nccc(NCc2cccc(C)n2)n1,-0.5
CCc1ccccc1NC(=O)c1nnn(Cc2nc(-c3cc(Br)ccc3OC)oc2C)c1C,55.5
O=C(CN1CCOC1=O)N1CC[C@@H](c2ccc3c(c2)OCO3)[C@H](O)C1,-1.2
COc1cc(NC(=O)c2cc3ccccc3o2)ccc1NC(=O)c1cccs1,-110.6*
O=C(Cc1cccc(F)c1)N1CCC(Cn2nnn(-c3cccs3)c2=O)CC1,-19.4
Nc1nccnc1C(=O)Oc1ccccc1,21.4
O=C(Cn1nc(-c2cccc(F)c2)n(-c2ccncc2)c1=O)N1CCCC1,-12.4
CCN(CC)C(=O)CN1CCC(Cc2cc(NC3CCCC3)nc(C)n2)CC1,-17.1
CCc1nc(C)cc(-c2cccc3cccnc23)n1,0.8
NC1(C(=O)NCCC2CN(Cc3ccco3)CCO2)CCCC1 (stereo not drawn),3.4
COc1ncccc1-c1[nH]cnc1-c1ccccc1,-15.3
CC(C)=CCN1CCc2c([nH]c3ccccc23)C1c1cccc(C)n1 (stereo not drawn),20.7
Cc1nc2ccccn2c1CC(=O)N1CCCC(c2ccc(Cc3cccc(F)c3)cn2)C1 (stereo not drawn),-15.2
COc1ccc(C)cc1NC(=O)c1nc(Nc2ccccc2)c2ccccc2n1,18.8
CCc1ccc(-c2noc(-c3nnn(Cc4nc(-c5ccc(OC)cc5)oc4C)c3C)n2)cc1,5.9
c1ccc(Oc2nc(NCc3ccco3)nc(NCc3ccco3)n2)cc1,-17.8
COC(=O)C1=C(C)NC(C)=C([N+](=O)[O-])[C@H]1c1ccccc1C(F)(F)F,-34.5
O=C(NCC(O)c1ccccc1)c1ccc(NC(=O)C2CCC2)cc1 (stereo not drawn),7.4
CN(C)c1ncc2c(n1)[C@H]1CN(C(=O)c3ccccc3)C[C@@H]1S(=O)(=O)C2,1.0
CCOc1ccc(-c2nc(Cn3ccn4nc(-c5ccccc5OC)cc4c3=O)c(C)o2)cc1OC,i
O=C(CSCCOc1ccccc1)N1CCOCC1,55.1
Cc1ccccc1NC(=O)c1nnn(Cc2nc(-c3ccc(Cl)cc3)oc2C)c1C,-44.5
Cc1ccc2c(Cl)cc(Cl)c(O)c2n1,-81.5*
C[C@]12CCC3c4ccc(OC(=O)c5ccccc5)cc4CCC3C1CCC2=O (stereo partly drawn),18.0
